Measurements as given in publication PMC5540273 (PLoS ONE, 2017).

What follows are molecules tested on MAST1. Conditions: concentration: 1 μM,replicates: in singlicate; n = 1.
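Further: KINOMEscan kinase panel screen.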

Row | Structure (SMILES) | %Inh [%]
1 | CSc1nccc(-c2c(-c3ccc(F)cc3)ncn2CCCN2CCOCC2)n1.Cl [SB-217146] | 6
2 | NC(=O)c1ccc(-c2cc3ncnc(SCC(=O)O)c3s2)cc1 | 0
3 | COc1cccc(C2=C(Nc3cccc(Cl)c3)C(=O)NC2=O)c1 [SB-341556] | 0
4 | Cn1ccc2ncnc(Oc3ccc(NC(=O)Nc4ccnc(C(F)(F)F)c4)c(Cl)c3)c21 | 0
5 | Cc1n[nH]c2cc(Nc3ccnc(Nc4cccc(CN5CCOCC5)c4)n3)ccc12 [GW682569] | 16
6 | COC(=O)c1cccc(NC(=O)NC2CCN(c3ccnc(NCc4ccc(F)cc4)n3)CC2)c1 [GSK1379860] | 0
7 | CS(=O)c1ccc(-c2coc3ccc(-c4n[nH]c(=O)o4)cc23)cc1 (stereo not shown) | 6
8 | Cc1cccc2c(-c3ccncc3)c(-c3ccc(F)cc3)nn12.Cl [GW461487] | 0
9 | FC(F)(F)c1cc(Br)cc(Nc2nccc(-c3cnn4ncccc34)n2)c1 [GW810578] | 45
10 | O=C1NCCc2[nH]c(-c3ccncc3)cc21 | 59
11 | C[C@@H](Oc1cc(-n2cnc3cc(-c4ccncc4)ccc32)sc1C(N)=O)c1ccccc1Cl [GSK479719] | 0
12 | NC(=O)Nc1sc(-c2ccc(F)cc2)cc1C(N)=O [GW789449] | 46
13 | O=C(Nc1ccc(Oc2ccc3nc(NC(=O)C4CC4)cn3n2)c(F)c1)c1cccn(-c2ccccc2)c1=O | 10
14 | Cc1ccc(CC(=O)N2CCc3cc(-c4cn(C)c5ncnc(N)c45)ccc32)cc1 [GSK2634758] | 8
15 | Cl.Nc1n[nH]c2cc(-c3ccccn3)ccc12 [GSK2189892] | 0
16 | Cn1ccc2ncnc(Oc3ccc(NC(=O)Nc4cnn(C(C)(C)C)c4)c(Cl)c3)c21 | 0
17 | Cn1ccc2ncnc(Oc3ccc(NC(=O)Nc4cncc(C(F)(F)F)c4)c(Cl)c3)c21 | 6
18 | CCN1CCN(CCCC(=O)Nc2n[nH]c3nc(-c4ccc(O)cc4)c(Br)cc23)CC1 [SB-731579] | 65
19 | CC(C)c1nc(-c2cccc(NS(=O)(=O)c3ccccc3)c2)c(-c2ccnc(Nc3ccc4c(c3)CN(C)CC4)n2)s1 [GSK1649598] | 0

Row | Structure (SMILES) | %Inh [%]
20 | C[C@@H]1CNc2c(sc3ccc4nc(-c5ccncc5)ccc4c23)C(=O)N1 | 12
21 | COc1cccc(OC)c1C(=O)Nc1cccc(-c2nn3ccccc3c2-c2ccnc(Nc3cccc(F)c3)n2)c1 [GSK361065] | 9
22 | Cc1cccc(-c2nc(Nc3ccncc3)c3sccc3n2)n1 [GW869641] | 23
23 | c1ccc(Oc2ccc(Nc3ccnc4ccc(-c5ccccn5)cc34)cc2)cc1 [GW407034] | 2
24 | C[C@@H](Oc1cc(-n2cnc3cc(-c4cnn(C)c4)ccc32)sc1C(N)=O)c1ccccc1Cl [GSK580432] | 0
25 | CS(=O)(=O)c1cccc(CNc2nc(Nc3ccc4c(c3)[C@@H]3C[C@@H]4CNC3=O)ncc2C(F)(F)F)c1 | 0
26 | COc1cccc(CNC(=O)NC2CCN(c3ccnc(Nc4cc(OC)c(OC)c(OC)c4)n3)C2)c1 (stereo not shown) [GSK1379765] | 0
27 | Cc1nnc(-c2ccc3occ(-c4ccc(S(C)=O)cc4)c3n2)o1 (stereo not shown) | 0
28 | COc1cc2ncn(-c3cc(OCC4CCCCC4)c(C(N)=O)s3)c2cc1OC [GSK204559] | 0
29 | CC(=O)Nc1nc2cnc(Nc3cc(NC(=O)c4cccc(CC(C)(C)C#N)c4)ccc3C)nc2s1 | 53
30 | CN(c1ccc2c(c1)nc(NCc1ccc(F)cc1)n2C)c1ccnc(Nc2ccc(CS(C)(=O)=O)cc2)n1.Cl [GW813244] | 19
31 | Cc1ccc(C(=O)Nc2ccc(Oc3ccc4nc(NC(=O)C5CC5)cn4c3)c(F)c2)c(=O)n1-c1ccccc1 | 31
32 | COc1cc2c(Nc3ccc(NC(=O)c4ccccc4)cc3)ncnc2cc1OCCCN1CCOCC1 [GSK301329] | 0
33 | N#Cc1cccc(C(=O)NC2CCN(c3ccnc(Nc4ccc(F)cc4)n3)C2)c1 (stereo not shown) [GSK1379708] | 0
34 | O=C(NOCC1CC1)c1cc(Br)c(F)c(F)c1Nc1ccc(I)cc1Cl | 0
35 | COc1cc2nccc(Nc3ccc(Oc4ccccc4)cc3)c2cc1OC.Cl [GI261656] | 3
36 | O=C(Nc1cccc(C(F)(F)F)c1)c1cccc(Oc2ccc3nccn3n2)c1 | 0
37 | CN(c1ccccc1CNc1nc(Nc2ccc3c(c2)CC(=O)N3)ncc1C(F)(F)F)S(C)(=O)=O | 0
